In the supplement of paper PMC11732987, “Enantioselective OTUD7B fragment discovery through chemoproteomics screening and high-throughput optimisation” (Communications Chemistry, 2025):

What was measured:
Experiment in all cases: log2 ratio of Biotin-Ahx-Ub-VS probe labelling (compound/DMSO); higher = less target engagement, active = hit call of the paper (q ≤ 0.05, log2 ratio ≤ -1)
Details in all cases: treatment time: 3 h
[1] = compound: CCC1N(CCc2sccc12)C(=O)CCl
Summary of the method: (§1)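 Compound at 50 or 200 µM, or DMSO, was applied for 3 h in triplicate to HEK293T lysate (495 µg per sample, Tris/CHAPS/IGEPAL buffer with protease inhibitors), after which Biotin-Ahx-Ub-VS was added at 0.5 µM final for 1 h. The labelled DUBs were pulled down with NeutrAvidin, digested with LysC and trypsin, and run by diaPASEF LC-MS/MS. Ratios are averaged base-two logs of compound over DMSO from median-normalised label-free quantities by unpaired t-test, counting only proteins with at least 2 unique peptides.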

[2] = compound: CN1c2ccccc2C(CS1(=O)=O)NC(=O)CCl
Summary of the method: as §1

[3] = compound: Cl.ClCC(=O)N1CCc2ncncc2C1
Summary of the method: as §1

[4] = compound: Cl.Cn1ncc2C(CCCc12)NC(=O)CCl
Summary of the method: as §1

[5] = compound: ClCC(=O)NC1CCOc2ccccc12
Summary of the method: as §1

[6] = compound: ClCC(=O)NC1CCCc2ccccc12
Summary of the method: (§2)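 HEK293T lysate (495 µg per sample, in Tris/CHAPS/IGEPAL buffer with protease inhibitors) was treated in triplicate with compound over a concentration series or DMSO for 3 h, then with Biotin-Ahx-Ub-VS (0.5 µM final) for 1 h. Labelled DUBs were NeutrAvidin-enriched, digested with LysC and trypsin, and run by diaPASEF LC-MS/MS. Spectronaut label-free protein quantities were global-median-normalised. Values are average log2 ratios compound/DMSO from an unpaired t-test, using proteins with ≥2 unique peptides.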

[7] = compound: ClCC(=O)N[C@@H]1CCCc2ccccc12
Summary of the method: as §2

[8] = compound: ClCC(=O)N[C@H]1CCCc2ccccc12
Summary of the method: as §2

[9] = compound: CCC1N(CCc2cc(OC)c(Cl)cc12)C(=O)CCl
Summary of the method: as §1

[10] = compound: CCCC1N(CCc2cc(OC)c(OC)cc12)C(=O)CCl
Summary of the method: as §1

Measured: log2 ratio of Biotin-Ahx-Ub-VS probe labelling

USP39 (UniProt Q53GS9)
Sequence of UniProt Q53GS9 (Q53GS9 whole entry): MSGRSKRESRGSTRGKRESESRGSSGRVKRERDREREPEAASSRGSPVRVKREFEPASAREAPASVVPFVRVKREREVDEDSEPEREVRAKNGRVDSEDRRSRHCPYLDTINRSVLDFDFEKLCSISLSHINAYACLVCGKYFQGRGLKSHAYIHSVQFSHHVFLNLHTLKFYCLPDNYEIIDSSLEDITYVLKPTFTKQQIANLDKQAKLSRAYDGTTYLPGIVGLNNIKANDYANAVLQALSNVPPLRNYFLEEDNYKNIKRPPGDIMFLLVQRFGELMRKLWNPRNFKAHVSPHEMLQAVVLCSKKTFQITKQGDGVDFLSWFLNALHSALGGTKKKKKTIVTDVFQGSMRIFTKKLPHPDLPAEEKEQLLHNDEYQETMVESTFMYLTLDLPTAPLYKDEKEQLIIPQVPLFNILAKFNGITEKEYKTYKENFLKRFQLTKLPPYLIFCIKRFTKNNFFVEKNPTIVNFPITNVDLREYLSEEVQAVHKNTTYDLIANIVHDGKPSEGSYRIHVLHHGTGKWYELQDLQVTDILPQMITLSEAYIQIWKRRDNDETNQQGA
inactive: [1]; compound concentration: 50uM 0.0546 | [1]; compound concentration: 200uM -0.102 | [2]; compound concentration: 50uM -0.157 | [2]; compound concentration: 200uM -0.0618 | [3]; compound concentration: 50uM 0.0365 | [3]; compound concentration: 200uM -0.18 | [4]; compound concentration: 50uM 0.0136 | [4]; compound concentration: 200uM -0.0545 | [5]; compound concentration: 50uM 0.225 | [5]; compound concentration: 200uM -0.157 | [6]; compound concentration: 0.78uM -0.0849 | [6]; compound concentration: 1.56uM 0.00415 | [6]; compound concentration: 3.13uM -0.107 | [6]; compound concentration: 6.25uM -0.121 | [6]; compound concentration: 12.5uM -0.133 | [6]; compound concentration: 25uM -0.219 | [6]; compound concentration: 50uM -0.32 | [6]; compound concentration: 100uM -0.0966 | [6]; compound concentration: 200uM -0.188 | [7]; compound concentration: 0.78uM -0.138 | [7]; compound concentration: 1.56uM -0.0134 | [7]; compound concentration: 3.13uM 0.0533 | [7]; compound concentration: 6.25uM -0.0819 | [7]; compound concentration: 12.5uM -0.132 | [7]; compound concentration: 25uM -0.181 | [7]; compound concentration: 50uM -0.277 | [7]; compound concentration: 100uM -0.108 | [7]; compound concentration: 200uM -0.208 | [8]; compound concentration: 0.78uM 0.0296 | [8]; compound concentration: 1.56uM -0.22 | [8]; compound concentration: 3.13uM -0.0221 | [8]; compound concentration: 6.25uM -0.000844 | [8]; compound concentration: 12.5uM -0.0179 | [8]; compound concentration: 25uM -0.167 | [8]; compound concentration: 50uM -0.0419 | [8]; compound concentration: 100uM -0.206 | [8]; compound concentration: 200uM -0.187 | [9]; compound concentration: 50uM 0.209 | [9]; compound concentration: 200uM 0.0808 | [10]; compound concentration: 50uM -0.0814 | [10]; compound concentration: 200uM -0.0567

EIF3H (UniProt O15372)
Sequence of UniProt O15372 (O15372 whole entry): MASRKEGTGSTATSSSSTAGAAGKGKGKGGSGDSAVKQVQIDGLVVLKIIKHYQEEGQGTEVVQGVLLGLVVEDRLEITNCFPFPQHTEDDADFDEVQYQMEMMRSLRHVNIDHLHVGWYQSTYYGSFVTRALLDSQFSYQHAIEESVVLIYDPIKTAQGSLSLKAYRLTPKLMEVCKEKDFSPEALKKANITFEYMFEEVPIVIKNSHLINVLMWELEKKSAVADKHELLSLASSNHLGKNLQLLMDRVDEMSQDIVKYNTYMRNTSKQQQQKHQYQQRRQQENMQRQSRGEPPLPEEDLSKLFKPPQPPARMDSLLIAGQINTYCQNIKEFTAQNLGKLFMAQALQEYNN
inactive: [1]; compound concentration: 50uM 4e-05 | [1]; compound concentration: 200uM -0.0195 | [2]; compound concentration: 50uM 0.0525 | [2]; compound concentration: 200uM 0.0675 | [3]; compound concentration: 50uM -0.0138 | [3]; compound concentration: 200uM -0.124 | [4]; compound concentration: 50uM -0.0892 | [4]; compound concentration: 200uM -0.0788 | [5]; compound concentration: 50uM 0.0209 | [5]; compound concentration: 200uM -0.0491 | [6]; compound concentration: 0.78uM -0.172 | [6]; compound concentration: 1.56uM 0.005 | [6]; compound concentration: 3.13uM 0.0821 | [6]; compound concentration: 6.25uM -0.12 | [6]; compound concentration: 12.5uM -0.146 | [6]; compound concentration: 25uM -0.153 | [6]; compound concentration: 50uM 0.125 | [6]; compound concentration: 100uM 0.0329 | [6]; compound concentration: 200uM -0.275 | [7]; compound concentration: 0.78uM -0.105 | [7]; compound concentration: 1.56uM 0.0364 | [7]; compound concentration: 3.13uM -0.02 | [7]; compound concentration: 6.25uM 0.0572 | [7]; compound concentration: 12.5uM 0.182 | [7]; compound concentration: 25uM -0.109 | [7]; compound concentration: 50uM 0.0801 | [7]; compound concentration: 100uM 0.0419 | [7]; compound concentration: 200uM 0.454 | [8]; compound concentration: 0.78uM 0.0712 | [8]; compound concentration: 1.56uM -0.0618 | [8]; compound concentration: 3.13uM -0.213 | [8]; compound concentration: 6.25uM 0.288 | [8]; compound concentration: 12.5uM 0.201 | [8]; compound concentration: 25uM 0.184 | [8]; compound concentration: 50uM 0.306 | [8]; compound concentration: 100uM -0.0743 | [8]; compound concentration: 200uM 0.179 | [9]; compound concentration: 50uM -0.165 | [9]; compound concentration: 200uM -0.139 | [10]; compound concentration: 50uM 0.00258 | [10]; compound concentration: 200uM 0.0942
